Data from PubChem BioAssay (NCI).
This is part of a sample that, as a whole, favours compounds with a hit. Of some 83,000 tested, about 20% had one in any assay.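 How to read the values: 0–100, growth inhibition (40 = 60% inhibited); 0, no net growth; -100 to 0, cell death (-40 = 40% of starting cells died; -100 = all dead).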 Values without a mark were called inactive. Activity calls are given as the source filed them. The calls were made as follows: active = growth percent below 10; inactive = the rest.

Experiments:
Assay in all cases: NCI-60 one-dose screen, 48 h (100 = growth as untreated, 0 = no growth, -100 = all killed)
Conditions in all cases: 10 µM
NCI-H23 lung = tested on: NCI-H23 lung
NCI-H226 lung = tested on: NCI-H226 lung
NCI-H322M lung = tested on: NCI-H322M lung
HOP-62 NSCLC = tested on: HOP-62 NSCLC
NCI-H460 lung = tested on: NCI-H460 lung
NCI-H522 lung = tested on: NCI-H522 lung
A549/ATCC NSCLC = tested on: A549/ATCC NSCLC
786-0 renal = tested on: 786-0 renal
COLO 205 colon = tested on: COLO 205 colon
DU-145 prostate = tested on: DU-145 prostate

| Compound | growth (NCI-H23 lung) | growth (NCI-H226 lung) | growth (NCI-H322M lung) | growth (HOP-62 NSCLC) | growth (NCI-H460 lung) | growth (NCI-H522 lung) | growth (A549/ATCC NSCLC) | growth (786-0 renal) | growth (COLO 205 colon) | growth (DU-145 prostate) |
| --- | --- | --- | --- | --- | --- | --- | --- | --- | --- | --- |
| COc1ccc(Nc2cc(C)nc(NCCCNc3ccnc4cc(Cl)ccc34)n2)cc1 | 63.2% | 110% | -3.79% (active) | 18.7% | -4.78% (active) | -74% (active) | -44.7% (active) | -97.7% (active) | -96.3% (active) | 28% |
| CCC(=O)N1C/C(=C/c2ccc(Br)cc2)C(=O)/C(=C/c2ccc(Br)cc2)C1 | -46.2% (active) | -62.8% (active) | -27.2% (active) | -67.4% (active) | -46.8% (active) | -79.6% (active) | -27.2% (active) | -77.3% (active) | -93.1% (active) | -65.4% (active) |
| C[C@]12CC[C@@H]3c4ccc(O)cc4C[C@@H](O)[C@H]3[C@@H]1CC[C@@H]2O | 110% | 101% | 102% | 108% | 108% | 106% | 94.6% | 105% | 119% | 110% |
| CCOC(=O)c1ccc(NC(=O)Nc2ncc(Cl)cc2Cl)cc1 | 93.9% | 95.3% | 99.3% | 104% | 93.3% | -37.6% (active) | 40.7% | 92.9% | 130% | 111% |
| COc1cc(-c2cc(C(=O)N3CCN(C(=O)c4ccccc4NCc4ccco4)CC3)nc3cc(-c4ccccc4)nn23)cc(OC)c1OC | 56.7% | 57% | 13.5% | 45.2% | 7.61% (active) | -6.6% (active) | 24.6% | 31.6% | -16.7% (active) | 2.04% (active) |
| CCCCCCCCCCCCCCCCCC(=O)OCCCCCCC | 94.8% | 89.6% | 109% | 121% | 109% | 107% | 95.2% | 114% | 110% | 104% |
| CC[C@H](C)C(=O)O[C@H]1CCC=C2C=C[C@H](C)C(CCC3C[C@@H](O)CC(=O)O3)[C@H]21 (stereo not given in full) | 64.4% | 76.8% | 44.6% | 87% | 92.9% | 23% | 97.2% | 84.8% | 89% | 110% |
| O=S(=O)(Nc1ccccn1)c1ccc(N=Nc2ccc(O)c3ncccc23)cc1 | 14.5% | 21.3% | -11.8% (active) | 7.27% (active) | 5.48% (active) | -21.6% (active) | -6.8% (active) | 21.4% | 108% | 27.6% |
| COc1ccc(/C(=C2/O[C@@H]([C@H]3COC(C)(C)O3)[C@H]3OC(C)(C)O[C@@H]23)c2cc(OC)c(OC)c(OC)c2)cc1O | 81.2% | 113% | 91.5% | 91.3% | 104% | 51.8% | 80.1% | 86.3% | 121% | 45.6% |
| Cc1ccc(N=Nc2c(N)nc(N)[nH]c2=O)cc1C | 101% | 93.5% | 83.1% | 92.9% | 107% | 92.1% | 104% | 91.2% | 112% | 117% |
| CCN(CC)CCOc1nc2ccc(OC)cc2c2c1-c1ccc(OC)cc1C2=O | -30.5% (active) | 16.5% | -13.2% (active) | 6.96% (active) | -75.4% (active) | -89.2% (active) | -67.2% (active) | 26% | 15.3% | -70.3% (active) |
| O=C(O)C(SC(C(=O)O)c1ccccc1)c1ccccc1 (stereo not given) | 99.8% | 95.9% | 118% | 107% | 110% | 108% | 103% | 103% | 113% | 104% |
| O=C(Nc1cccc(Br)c1)c1cc(=O)[nH]c2ccccc12 | 103% | 82.9% | 94.2% | 64.3% | 105% | 86.7% | 94.1% | 103% | 85.1% | 110% |
| Cc1ccc(NC(=O)NC2CCCCC2)cc1 | 108% | 95.5% | 92.2% | 96.1% | 102% | 82.8% | 91.5% | 98.6% | 105% | 114% |
| CCCCCCN1C(=O)C2=C(c3ccc(Cl)cc3)Nc3c(c(C)nn3-c3ccccc3)C2c2ccccc21 (stereo not given) | 98.6% | 77.5% | 90.5% | 96.8% | 106% | 80.7% | 85.2% | 89% | 106% | 104% |
| COc1cccc(C(=O)Nc2ccc(CN3CCc4nc5cc(OC)c(OC)cc5cc43)cc2)c1 | 56.9% | 68.4% | 61.7% | 81% | 9.4% (active) | 42.7% | 36.5% | 64.1% | 44.1% | 46.1% |
| COc1ccc([N+](=O)[O-])c(C(=O)O)c1 | 105% | 95% | 93.4% | 100% | 106% | 73.4% | 103% | 101% | 102% | 112% |
| Cc1ccc2oc3nc(C)c(C(=O)NCc4ccccc4)cc3c(=O)c2c1 | 83.8% | 104% | 76.8% | 100% | 41.4% | 76.7% | 73.5% | 55.6% | 23.8% | 86.9% |
| CN(C)c1ccc(N=C2C=CC(=O)c3ccccc32)cc1 | 35.1% | 91.7% | 14.9% | 82.5% | 15.3% | 48.2% | 28% | 90.3% | 11.8% | -58% (active) |
| NC(=O)SCC(=O)Nc1ccc(S(N)(=O)=O)cc1 | 106% | 93% | 121% | 101% | 108% | 105% | 103% | 107% | 107% | 112% |
| C(CCCC1=NCCO1)CCCC1=NCCO1 | 97.2% | 95.8% | 118% | 107% | 104% | 103% | 101% | 99.1% | 99.5% | 108% |
| NC1(C(=O)O)CSSC1 | 49.8% | 60.5% | 109% | 35.9% | 13.3% | 121% | 22.1% | 107% | 102% | 78.8% |
| CC(C)=CCc1ccc(O)c(=O)cc1C(C)C | 12.9% | 4.5% (active) | 10.5% | 14.6% | 5.04% (active) | 28.5% | 9.13% (active) | 6.68% (active) | 26.7% | 28.5% |
| COc1cc2cc3c(nc2cc1OC)CCN3Cc1ccc(NC(=O)c2ccc(Cl)c(C(F)(F)F)c2)cc1 | 99.7% | 71.2% | 84.9% | 105% | 107% | 86.6% | 97% | 105% | 109% | 117% |
| CC(C)=CCc1cc(O)cc2c1OC(C=C(C)C)C1=C2C(=O)C2=C(C1=O)S(=O)(=O)CCN2 (stereo not given) | 28.6% | 59.8% | 5.2% (active) | 35% | 31.4% | 7.19% (active) | 70.1% | 80% | 43.4% | 56.4% |
| COc1ccc(-c2nn(-c3cccc(NC(=O)Nc4ccccc4)c3)cc2-c2ccncc2)cc1Cl | 42.6% | 70.6% | 39.5% | 46% | 4.93% (active) | 5.77% (active) | -4.41% (active) | 42.2% | -50.6% (active) | 50.1% |
| O=C(Nc1ccncc1)C(=O)c1cn(S(=O)(=O)c2ccc(F)cc2)c2ccccc12 | 36.8% | 53.7% | 84.9% | 36.2% | 74.7% | 0.626% (active) | 82.3% | 43.9% | 103% | 32% |
| Nc1ccc2c(c1)C1(CCC2)NC(=O)NC1=O (stereo not given) | 103% | 92.1% | 103% | 101% | 103% | 98.6% | 99.5% | 100% | 105% | 114% |
